Laboratory results: PubChem BioAssay (NCATS)
Records with an inconclusive call do not appear. The source made the active and inactive calls. The call rests on the fitted dose curve; in most records, active means well fitted inhibition curve with a large enough effect; inconclusive means small, poorly fitted or top-dose-only effect; inactive means flat fitted curve, though single readings scatter.

molecular target: Calcium and integrin-binding protein 1 (Homo sapiens) (UniProt Q99828); assay: Primary qHTS for Identification of Calcium Integrin Binding Protein 1 (CIB1) Competitor (AID 1508620); details: CIB1-GST / FITC-alphaIIb peptide fluorescence polarization; series mostly up to 114 µM; activity change, negative = inhibition: at the top concentration; further: top concentration of the series differs between compounds
Sequence (Q99828 whole entry, looked up): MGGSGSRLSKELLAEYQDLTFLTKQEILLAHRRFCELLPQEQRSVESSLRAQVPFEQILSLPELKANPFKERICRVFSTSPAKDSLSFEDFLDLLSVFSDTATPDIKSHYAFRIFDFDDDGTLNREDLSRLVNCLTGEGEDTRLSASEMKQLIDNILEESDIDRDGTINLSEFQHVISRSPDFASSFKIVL
Procedure, shortened: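 Fluorescence polarization competition: GST-tagged CIB1 (1 uM final) preincubated with compound 15 min at room temperature, then FITC-labelled alphaIIb peptide (100 nM final) added. After 15 min at room temperature, polarization read at Ex 480/Em 540.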
On the % scale 0 is the no-effect control and ±100 the full control effect.

| Compound | activity change, negative = inhibition |
| --- | --- |
| CC(C)(C)NS(=O)(=O)c1cccc(-c2nnc(SCc3ccc(C(=O)O)cc3)n2-c2ccccc2)c1 | -5.34% (inactive) |
| COc1ccc(C2=Nn3c(nnc3-c3ccccc3OC)SC2)cc1OCC1CC1 | 0.168% (inactive) |
| N#Cc1nonc1-c1ccccc1 | 1.62% (inactive) |
| O=S(=O)(NC1CCCC(NS(=O)(=O)c2c(F)cccc2F)C1)c1ccc2c(c1)OCCO2 (configuration not stated) | -1.73% (inactive) |
| Cc1cc2c(s1)c1cnn(Cc3ccc(F)c(Cl)c3)c(=O)c1n2C | 0.767% (inactive) |
| Cc1ccc(-c2cnn(CC(=O)NCCc3ccccc3)c(=O)c2)cc1 | 2.92% (inactive) |
| Cc1cc(NS(=O)(=O)c2ccc(NC(=O)Cc3ccc(C)c(F)c3)cc2)no1 | -8.3% (inactive) |
| Cn1c2cc(Br)sc2c2cnn(Cc3ccc(F)cc3)c(=O)c21 | 6.01% (inactive) |
| COc1ccc2nc(-c3cccc(F)c3)sc2c1 | 0.412% (inactive) |
| O=S(=O)(c1ccc(Br)cc1)N1CCN(S(=O)(=O)c2ccc3c(c2)OCCO3)CC1 | 5.25% (inactive) |
| N#Cc1c(-c2ccc3ccccc3c2)no[n+]1[O-] | -0.682% (inactive) |
| Cc1cc(-c2nnc3n2CCCCCC3)c(C)n1-c1ccccc1 | 1.88% (inactive) |
| N#Cc1c(-c2cccc(C(F)(F)F)c2)no[n+]1[O-] | -0.333% (inactive) |
| CC(C)c1ccccc1-c1nc(NCc2ccc(-c3cccnc3)cc2)c2[nH]cnc2n1 | -3.36% (inactive) |
| COc1ccc(OC)c(C2=Nn3c(nnc3-c3ccccc3O)SC2)c1 | 1.53% (inactive) |
| Cc1nnc2sc(-c3cccc(NC(=O)c4ccc(-c5cccc(Cl)c5)o4)c3)nn12 | -3.26% (inactive) |
| CC(=O)N[C@@H](Cc1ccc(O)cc1)C(=O)N[C@H](C(=O)N[C@@H](C)C(=O)N[C@H](C#N)CC(=O)O)C(C)C | 3.79% (inactive) |
